Earlier results on 20 compounds are cited in PubChem BioAssay AID977611.

Hit rate of the full screen: of about 3,900 compounds, about 3,900 (100%) were called active. The limit is not given here; nearly all actives have Kd up to about 4200 µM. The set was probably picked from earlier hits. The list shows a part of the results. Starred links: 1 amine or outer side, 2 acyl side, 3 side chain; linkers in the order of their positions; H or OH if unused. *1 amine or outer side, *2 acyl side, *3 side chain or, on linkers, in order; H or OH if unused. Where a SMILES comes first, the peptide text is derived from it. Non-standard residues stand in square brackets, D forms with d. Residues, ends and D or L forms follow the SMILES beside them. Peptide text beside a SMILES is read from it. [ ]: non-standard residue; d: D form. X1 = O=C([C@H](Cc1ccc(O[P+](O)(O)O)cc1)N[*:1])[*:2]

What is called Kd is the free concentration of one partner at which half of the binding sites on the other are occupied at equilibrium, for simple one-to-one binding.

A short description of the data set: PubChem AID 977611. As to conditions: PDB protein-ligand complexes, literature Kd.

Take `CC(C)C[C@H](NC(=O)[C@H](Cc1ccccc1)NC(=O)[C@@H]1CCCN1C(=O)[C@@H](NC(=O)[C@H](CC(C)C)NC(=O)[C@H](CO)NC(=O)[C@H](Cc1c[nH]cn1)NC(=O)[C@H](Cc1c[nH]c2ccccc12)NC(=O)[C@@H]1CCCN1C(=O)[C@H](Cc1ccccc1)NC(=O)[C@@H](N)C(C)C)C(C)C)C(=O)N[C@@H](C)C(=O)N1CCC[C@H]1C(=O)N[C@@H](CO)C(=O)N[C@@H](CCC(N)=O)C(=O)O` (H-VFPWHSLVPFLAPSQ-OH): where the note is “protein: Ataxin-1, PDB entry 2m41”, the dissociation constant (Kd) is 8 µM (active).

As for H-DWDFLPP-NH2, under “protein: Gamma-aminobutyric acid receptor-associated protein, PDB entry 3dow”, the Kd was 11.5 µM (active).

As to `C=CCO[C@]1(C(=O)O)C[C@@H](O[C@]2(C(=O)O)C[C@@H](O)[C@@H](O)[C@@H]([C@H](O)CO[C@]3(C(=O)O)C[C@@H](O)[C@@H](O)[C@@H]([C@H](O)CO)O3)O2)[C@@H](O)[C@@H]([C@H](O)CO)O1`, the Kd (protein: antigen binding fragment of mAb S25-26, PDB entry 4m7j) is 0.781 µM (active).

As for `CC(C)[C@H](NC(=O)[C@H](CCC(=O)O)NC(=O)[C@@H](NC(=O)[C@@H](N)CC(=O)O)[C@@H](C)O)C(=O)N[C@@H](Cc1ccc(O)cc1)C(=O)N[C@@H](CCC(=O)O)C(=O)N[C@@H](CO)C(=O)N1CCC[C@H]1C(=O)N[C@@H](Cc1ccc(O[P+](O)(O)O)cc1)C(=O)N[C@@H](C)C(=O)N[C@@H](CC(=O)O)C(=O)N1CCC[C@H]1C(=O)N[C@@H](CCC(=O)O)C(=O)O` (H-DTEVYESP[X1]ADPE-OH), the Kd (protein: Proto-oncogene vav, PDB entry 2mc1) is 71 µM (active).

As to `CC(=O)N[C@@H](CC(=O)O)C(=O)N[C@H](C(=O)N[C@@H](CCC(=O)O)C(=O)N[C@H](C(=O)N[C@@H](Cc1ccc(O[P+](O)(O)O)cc1)C(=O)N[C@@H](CCC(=O)O)C(=O)N[C@@H](CO)C(=O)N1CCC[C@H]1C(=O)N[C@@H](Cc1ccc(O[P+](O)(O)O)cc1)C(=O)N[C@@H](C)C(=O)N[C@@H](CC(=O)O)C(=O)N1CCC[C@H]1C(=O)N[C@@H](CCC(=O)O)C(N)=O)C(C)C)[C@@H](C)O` (Ac-DTEV[X1]ESP[X1]ADPE-NH2), the equilibrium dissociation constant (Kd) (protein: C-termainl SH2 domain from phospholipase C-gamma-1 comprising residues 663-759( PLC?), PDB entry 2fci) was 0.07 µM (active).

Take `O=C(Nc1ccc(-c2nn[nH]n2)cc1Cc1ccccc1)c1cccc(CC2CCCCC2)n1`: the Kd (protein: KSHV Protease, PDB entry 4p3h) was 1 µM (active).

`CN(C)c1cc[n+](Cc2ccc(CCCCc3ccc(CN4C=CC(N(C)c5ccc(Cl)cc5)C=C4)cc3)cc2)cc1`: the dissociation constant (Kd) (protein: Human choline kinase a1, PDB entry 4cg8) was 0.11 µM (active).

`CN(C)c1cc[n+](Cc2ccc(CCc3ccccc3)cc2)cc1`: the Kd (protein: Human choline kinase a1, PDB entry 4cga) was 0.4 µM (active).

`CN(C)c1cc[n+](Cc2ccc(-c3ccc(Cn4cnc(=N)c5[nH]cnc54)cc3)cc2)cc1`: the Kd (protein: CHOLINE KINASE ALPHA, PDB entry 4br3) is 1.9 µM (active).

For `CN(C)c1cc[n+](Cc2ccc(-c3ccccc3)cc2)cc1`, the Kd (protein: Human choline kinase a1, PDB entry 4cg9) is 0.62 µM (active).

Take `CC(=O)N[C@@H]1[C@@H](O[C@H]2O[C@H](CO)[C@H](O[C@H]3O[C@H](CO[C@@H]4O[C@@H](C)[C@H](O)[C@@H](O)[C@H]4O)[C@@H](O)[C@H](O)[C@H]3O)[C@H](O[C@@H]3O[C@H](CO)[C@@H](O)[C@H](O)[C@H]3NC(C)=O)[C@H]2O)[C@H](O)[C@@H](CO[C@H]2O[C@H](CO)[C@@H](O)[C@H](O)[C@H]2O)O[C@@H]1O`: the equilibrium dissociation constant (Kd) (protein: TAIL SPIKE PROTEIN(E372Q mutant), PDB entry 2x6w) is 0.079 µM (active).

Turning to `CC(=O)N[C@H]1[C@H](O[C@@H]2[C@@H](O)[C@@H](O)O[C@H](CO)[C@@H]2O[C@H]2O[C@H](CO[C@@H]3O[C@@H](C)[C@H](O)[C@@H](O)[C@H]3O)[C@@H](O)[C@H](O)[C@H]2O)O[C@H](CO)[C@@H](O)[C@@H]1O`, the dissociation constant (Kd) (protein: TAIL SPIKE PROTEIN(D339N mutant), PDB entry 2x6x) was 210 µM (active).

Turning to `CC(=O)N[C@H]1[C@H](O[C@H]2[C@H](O)[C@@H](O)[C@H](O[C@H]3[C@H](O)[C@@H](CO)OC[C@@H]3NC(C)=O)O[C@@H]2C(=O)O)O[C@H](CO)[C@@H](O)[C@@H]1O[C@@H]1O[C@H](C(=O)O)[C@@H](O)[C@H](O)[C@H]1O`, under “protein: murine cd44 hyaluronan binding domain, PDB entry 4mrd”, the Kd is 428 µM (active).

With `CC(=O)N[C@@H]1[C@@H](O[C@H]2O[C@H](CO)[C@H](O[C@H]3O[C@H](CO[C@@H]4O[C@@H](C)[C@H](O)[C@@H](O)[C@H]4O)[C@@H](O)[C@H](O)[C@H]3O)[C@H](O[C@@H]3O[C@H](CO)[C@@H](O)[C@H](O)[C@H]3NC(C)=O)[C@H]2O)[C@H](O)[C@@H](CO[C@H]2O[C@H](CO)[C@@H](O)[C@H](O)[C@H]2O)O[C@H]1O`, the Kd is, setting by setting: (protein: TAIL SPIKE PROTEIN(D339A mutant), PDB entry 2x6y) 26 µM (active); (protein: TAIL SPIKE PROTEIN, PDB entry 2x85) 129 µM (active).

`CC(=O)N[C@H]1[C@H](O[C@@H]2[C@H](O[C@]3(C(=O)O)C[C@H](O)[C@@H](NC(C)=O)[C@H]([C@H](O)[C@H](O)CO)O3)[C@@H](O)[C@H](O[C@H]3[C@H](O)[C@@H](O)[C@H](O)O[C@@H]3CO)O[C@@H]2CO)O[C@H](CO)[C@H](O)[C@@H]1O[C@@H]1O[C@H](CO)[C@H](O)[C@H](O)[C@H]1O`: the Kd (protein: ECXA, PDB entry 4l6t) is 0.032 µM (active).

`CC(=O)N[C@@H]1[C@@H](O)[C@H](O[C@@H]2O[C@H](CO)[C@@H](O[C@@H]3O[C@H](CO[C@H]4O[C@H](CO)[C@@H](O)[C@H](O)[C@@H]4O[C@@H]4O[C@H](CO)[C@@H](O)[C@H](O)[C@H]4NC(C)=O)[C@@H](O)[C@H](O[C@H]4O[C@H](CO)[C@@H](O)[C@H](O)[C@@H]4O[C@@H]4O[C@H](CO)[C@@H](O)[C@H](O)[C@H]4NC(C)=O)[C@@H]3O)[C@H](O)[C@H]2NC(C)=O)[C@@H](CO)O[C@H]1NC(=O)C[C@H](N)C(=O)O`: the Kd (protein: LECTIN, PDB entry 3zyr) was 4.6 µM (active).

For the compound `Nc1c(I)c(C(=O)O)c(I)c(C(=O)O)c1I`, for the setting “protein: EXTRACELLULAR PROTEIN 6, PDB entry 4b9h”, the Kd was 4.5 µM (active).

Take `NCCCCNCCCN`: the Kd (protein: Phospholipase A2 VRV-PL-VIIIa, PDB entry 4qf8) was 0.031 µM (active).

Regarding `N/C=C/CCNCCCN`, where the note is “protein: Putrescine-binding periplasmic protein (S38T, D39E, S87Y, A182D, D247S, F276W, L348Q mutation), PDB entry 4jdf”, the Kd was 6400 µM (active).

`COc1ccc2c(CC(=O)O)coc2c1`: where the note is “protein: Pantothenate synthetase (T2A, E77G mutation), PDB entry 4ddh”, the Kd was 500 µM (active).
